From ChEMBL document CHEMBL4513216, “Probing the Open Global Health Chemical Diversity Library for Multistage-Active Starting Points for Next-Generation Antimalarials” (ACS Infect Dis, 2020)
The whole screen tested about 69,000 compounds, of which about 8,600 (12%) showed an effect of 50% or more. This excerpt belongs to a sample that is enriched for strong results.

System: Plasmodium berghei
Experiment: Screen against P. berghei liver stage (PbLuc), transformed with Luciferase, at 10uM
Assay type: functional, HepG2
Details: tested at 10 uM

Compound | INHIBITION
CC[C@@H]1N(Cc2ccsc2)CCC[C@]12CCC(=O)N2CCOC | 52.4%
COCCN1CCN(Cc2nc3c(s2)CCCC3)[C@H]2CS(=O)(=O)C[C@H]21 | -27.6%
Cc1c(C(C)NC(=O)Nc2ccccc2F)cnn1C (centres undefined) | 61.9%
CC(C)c1ncncc1C(=O)N1CCCN(Cc2ccccc2)CC1 | 14.1%
O=C(Nc1cc(Cl)ccn1)c1nc(N2CCCC2)ncc1Cl | -35%
c1ccc(-c2nnc(CN3CCCC3Cn3cncn3)o2)cc1 (centres undefined) | -41.6%
CN(CCC(C)(C)O)C(=O)C1CCC(=O)N(Cc2ccc(Cl)cc2)C1 (centres undefined) | 46.9%
CCn1nc2c(cc1=O)CN(Cc1nc(-c3cccnc3)no1)CC2 | -56.575%
CC(C)CCN(C(=O)c1nc(S(C)(=O)=O)n2ccccc12)C1CC1 | 17.165%
Cc1cnc(C(=O)N2CCCn3c(nc(CN(C)C)cc3=O)C2)cn1 | -10.3%
Cc1ccc([C@]2(O)CC[C@H]3CN(Cc4cc(C)c(O)c(C)c4)C[C@H]32)nc1 | 45.5%
OCC1(O)CCN(c2ccnc3c(C(F)(F)F)cccc23)CC1 | 17.5%
CC1CCN(C(CNC(=O)Cn2cccn2)c2cccs2)CC1 (centres undefined) | 32.3%
N#Cc1c(F)cccc1N1CCC(NS(=O)(=O)c2cccs2)CC1 | 24%
CN(CCNC(=O)Nc1nccs1)Cc1ccc(F)cc1 | 2.7%
O=C1CN(c2ccc(CNC(=O)Nc3nccs3)cc2)CCN1 | 13.8%
Cc1ccc(C(=O)Nc2c(C(=O)N(C)C)nn(C)c2C)cc1C | 35%

Compound | INHIBITION
Cc1nc(-c2ccc(S(=O)(=O)N3CCSCC3)cc2)co1 | 49.4%
O=C(NCCn1cccn1)Nc1cc(C(=O)N2CCOCC2)ccc1Cl | 45.2%
Cc1ccsc1[C@@H]1CCN(C(=O)c2cc3ccccc3[nH]2)C[C@H]1O | 66.9%
CC(C)COC(C)C(=O)NCc1ccc(F)cc1 (centres undefined) | -27.8%
c1cn2c(n1)CN(CC1CC1)CC(CN1CCOCC1)C2 (centres undefined) | 42.1%
Nc1ncccc1C(=O)NCc1cccc(Cl)c1 | 69.8%
COCc1nn(CC2CC2)c2c1CN(Cc1cccs1)CC2 | -97.2%
NC(=O)c1cccc(NC(=O)CSc2ccc3c(c2)CCC3)c1 | 40.6%
CCO[C@@H]1CCN(C(=O)N(C)C)[C@@H]1Cc1cnn(C)c1 | 12.4%
CCOC(=O)[C@]12CCCN(Cc3cccs3)C[C@H]1CN(CC(C)C)C2 | 60.3%
CN(C)CCN1Cc2ncn(C)c2C(COCC(=O)N(C)C)C1 (centres undefined) | 50%
CS(=O)(=O)c1ccc2c(c1)N(C(=O)Cc1ccc(F)cc1)CCC2 | 47.7%
CCOc1ccnc(N2CCCN(C(=O)c3cc[nH]c3C)CC2)n1 | -7.31%
CN1CCC(Cc2cnc(CNC(=O)Cc3cccc(F)c3)cn2)CC1 | 26.75%
CN(CC1(C)COC1)C(=O)c1cc(-c2ccnn2C)nc2ccccc12 | 1.9%
COCCNC(=O)c1cc2c(nc1O)CC(c1cccs1)CC2=O (centres undefined) | 55.2%
COC(=O)C(C)(C)S(=O)(=O)c1ccc(Br)cc1 | -1.15%
